# Shown are actives, neighbours in structure and some others; about 19% of the full set was active somewhere.
# IL-1B inflam inh: blocks inflammasome-driven IL-1 beta release; 360,000 compounds, 4.7% hits; activity change, % at 57.5 µM; AID 743279; THP-1 LPS/ATP IL-1B secretion, AlphaLISA, 16 h; hits give low values; in the data active = activity change below about -50%; inconclusive = mostly about -30% to -49%; note: % is set by controls: 0 for no effect and ±100 for the full control effect
#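 Secreted IL-1B measured by AlphaLISA bead assay after 16 h compound exposure of THP-1 cells; compounds (final up to 57.5 uM) added 1 h before LPS (250 ng/mL) and ATP (1.25 mM) stimulation; lower signal means less secretion.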
# TDP1 cell CPT: DT40-hTDP1 cell growth loss with CPT; Potency, µM (doses to about 46.2 µM), for the others: at the highest dose activity change, negative = growth inhibition, actives largely listed as inhibitors; 420,000 compounds, 12% hits; chicken DT40 Tdp1-/-;hTDP1 cells + 20 nM CPT, ATP luminescence, 48 h; AID 686979; note: potency is the fitted concentration of half-maximal effect; % is set by controls: 0 for no effect and ±100 for the full control effect; nearly all actives have a fitted effect of over 55% in size
#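 Cell growth measured by CellTiter-Glo luminescence after a minimum 48 h, 37 C compound exposure with 20 nM CPT in Tdp1-knockout DT40 cells stably expressing hTDP1, seeded 400/well; qHTS titration format.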
# TGFb SMAD3 inh: inhibitors of TGF-b signaling | HepG2 CAGA-GFP TGF-b/SMAD3 reporter, GFP fluorescence, 18 h; TGF-beta stimulated, 500 pg/mL final | Potency, µM (highest dose often 46.1 µM), without a hit: top-dose activity, negative = inhibition, most hits filed as inhibitors | 410,000 compounds, 1.2% hits; note: potency is the fitted concentration of half-maximal effect; % is set by controls: 0 for no effect and ±100 for the full control effect; nearly all actives have a fitted effect of over 65% in size
#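 First, reporter cells (HEPG2 CAGA-GFP) rested 2 h at 37 degrees C. Next, compounds were pinned in and TGF-beta added to 500 pg/mL final. After 18 h, GFP was imaged per cell and summed per well.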
# DT40 TDP1 no CPT: qHTS for Inhibitors of human tyrosyl-DNA phosphodiesterase 1 (TDP1): qHTS in cells in absence of CPT. DT40 Tdp1-/- hTDP1 cells, no CPT, ATP luminescence, 48 h. Potency, µM (highest dose often 46.2 µM), for the others: top-dose activity change, negative = growth inhibition, most hits filed as inhibitors. 420,000 compounds, 15% hits; note: potency is the fitted concentration of half-maximal effect; % is set by controls: 0 for no effect and ±100 for the full control effect; nearly all actives have a fitted effect of over 55% in size
#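 Cells were dispensed at 400 per well, compounds added by pin tool, plates incubated ≥48 hr at 37 °C, then CellTiter-Glo added for 30 min at room temperature before luminescence reading. Line: DT40 Tdp1-/- complemented with hTDP1; camptothecin omitted.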
# TDP1 block: blocks human tyrosyl-DNA phosphodiesterase 1. Q9NUW8. recombinant TDP1, AlphaScreen DNA substrate cleavage. Potency, µM (series often up to 130 µM), inactives show top-dose activity change, negative = inhibition, most hits filed as inhibitors. 350,000 compounds, 0.28% hits. AID 485290; note: potency is the fitted concentration of half-maximal effect; % is set by controls: 0 for no effect and ±100 for the full control effect; nearly all actives have a fitted effect of over 40% in size
# Target sequence (Q9NUW8 whole entry, looked up): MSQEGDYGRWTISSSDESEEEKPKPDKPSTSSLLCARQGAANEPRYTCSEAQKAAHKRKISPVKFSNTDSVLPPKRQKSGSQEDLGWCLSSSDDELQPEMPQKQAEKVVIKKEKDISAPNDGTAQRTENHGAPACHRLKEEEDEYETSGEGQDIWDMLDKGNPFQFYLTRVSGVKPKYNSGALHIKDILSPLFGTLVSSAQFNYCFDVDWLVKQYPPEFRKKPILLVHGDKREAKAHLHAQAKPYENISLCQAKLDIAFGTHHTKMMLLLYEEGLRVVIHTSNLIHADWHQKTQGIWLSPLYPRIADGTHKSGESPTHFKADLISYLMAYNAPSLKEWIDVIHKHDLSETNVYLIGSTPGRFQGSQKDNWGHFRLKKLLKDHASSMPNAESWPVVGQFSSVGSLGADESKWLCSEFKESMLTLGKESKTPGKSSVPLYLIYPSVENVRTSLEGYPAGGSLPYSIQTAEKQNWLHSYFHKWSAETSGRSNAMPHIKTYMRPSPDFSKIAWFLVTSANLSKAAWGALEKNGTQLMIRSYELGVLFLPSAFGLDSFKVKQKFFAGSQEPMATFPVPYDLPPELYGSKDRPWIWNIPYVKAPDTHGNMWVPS
#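 Compounds were preincubated with Tdp1 (1 nM final) for 15 min at room temperature before substrate (15 nM final) started a 5 min reaction; beads (10 ug/ml final) were then added for 10 min before AlphaScreen detection.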
# HepG2 tox: kills HepG2 cells in TGF-b inhibitor counter-screen; 410,000 compounds, 0.76% hits; HepG2 CAGA-GFP viability, ATP luminescence, 18 h; Potency, µM (doses to about 46.1 µM), without a hit: top-dose activity change, negative = cytotoxicity, most hits filed as cytotoxic; note: potency is the fitted concentration of half-maximal effect
#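 HepG2 CAGA-GFP cells (1000/well, DMEM with 1% FBS) received compound, then TGF-beta at 500 pg/mL final, and were incubated 18 hours at 37 degrees C. Viability was read by CellTiter-Glo luminescence. Media-only wells were set as complete cell-killing and DMSO as no toxicity.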
# Starred values were filed as active, the others as inactive; ? = inconclusive; · = no result given; ! = repeats disagree; [ ] = another dose, or the depositor's remark. Unless noted, calls come from the whole dose curve; as a rule, active = well fitted curve in the direction sought with a large enough effect; inconclusive = small, poorly fitted or top-dose-only effect, or another doubt; inactive = no such curve, though single readings can be large; an effect the other way counts as inactive or inconclusive.
SMILES,IL-1B inflam inh,TDP1 cell CPT,TGFb SMAD3 inh,DT40 TDP1 no CPT,TDP1 block,HepG2 tox
COc1ccc(S(=O)(=O)N2CCN(c3nc(-c4cccnc4)nc4ccccc34)CC2)cc1,-22,18µM*,-19%,8.2µM*,3%,-24%
Cc1cc(C)cc(C(=O)Nc2ccc(-c3nc4ncccc4o3)cc2)c1,·,21µM*,0%,?,4%,-42%
CCOc1ccc(Cl)cc1-c1cc(C(=O)Nc2ccc(OC)cc2OC)[nH]n1,-1,?,-5%,18µM*,·,-17%
CC1CCCN(S(=O)(=O)c2cc(C(=O)NCc3ccccc3Cl)n(C)c2)C1 (stereo not drawn),·,?,?,?,5%,-22%
COc1ccc(-c2nnc(NC(=O)c3ccc(S(=O)(=O)N4CCc5ccccc5C4)cc3)o2)cc1,6,4.5µM*,-10%,4.5µM*,8%,-25%
Cc1cc(C)cc(NC(c2cccc(Cl)c2)c2nnc(-c3ccccc3)o2)c1 (stereo not drawn),·,-27%,?,?,-2%[12.3 µM],-18%
Cn1c(=O)oc2cc(S(=O)(=O)CCC(=O)NCc3ccccc3)ccc21,·,-3%,-6%,-9%,5%,-23%
Cc1ccc(-c2nnc(Nc3cccc(O)c3)c3ccccc23)cc1S(=O)(=O)NCC1CCCO1 (stereo not drawn),·,?,?,23µM*,·,-33%
Cc1ccc(NC(=O)CCc2nc(-c3ccccc3F)no2)c(C)c1,·,?,0%,?,2%,-7%
Cc1nn(C)cc1NC(=O)CC12CC3CC(CC(C3)C1)C2,17,?,5%,?,-5%,4%
Cn1nccc1C(=O)NCC1CCC2(CCN(Cc3ccc(-c4ccc(Cl)cc4)o3)CC2)O1 (stereo not drawn),·,?,·,15µM*,·,·
COc1ccccc1C(=O)NC(=O)COC(=O)c1ncc(Cl)c(Cl)c1Cl,10,?,-15%,-5%,·,3%
C=CCNc1ncnc2c1[nH]c1ccc(Cl)cc12,-122*,?,?,23µM*,2%,2%
Cc1c(C(=O)Nc2ccccc2Cl)oc2ccc(S(=O)(=O)N3CCCCCC3)cc12,·,5.8µM*,9%,13µM*,8%,1%
Cc1cccc(OCc2nc3ccccc3c(=O)n2N)c1,-23,?,?,29µM*,5%,-9%
O=c1ccc(-c2ccccc2)nn1Cc1ccc(Cl)cc1,-27,?,3%,16µM*,·,-24%
O=C(O)c1cccc(N2C(=O)c3cccc4c(Cl)ccc(c34)C2=O)c1,-52*,?,-11%,-14%,1%,-19%
COc1cccc(CNC(=O)COC(=O)c2ccc(-c3ccc(O)cc3)cc2)c1,60,?,-6%,3.3µM*,·,-9%
COc1ccc2cc(C#N)c(=O)oc2c1,·,·,·,·,8%,·
O=S(=O)(NCC(c1cccnc1)N1CCc2ccccc2C1)c1ccccc1 (stereo not drawn),13,7%,4%,-6%,3%,1%
O=C(CC1SC(N2CCCC2)=NC1=O)Nc1ccc(C(=O)NCc2ccc(F)cc2)cc1 (stereo not drawn),-16,31%,-7%,-11%,3%,-4%
NC(=O)c1cc(Cc2ccccc2)sc1NC(=O)c1ccco1,-56*,?,-1%,12µM*,0%,-4%
CC(C)Sc1ncc(Cl)c(C(=O)Nc2nnc(C(C)C)s2)n1,·,-21%,-8%,-10%,0%,-2%
CC(=O)NC(CC(=O)NCCOc1ccccc1F)c1ccccc1 (stereo not drawn),3,-17%,1%,-12%,-5%,-32%
CCc1ccc(CSc2nc(-c3ccccc3F)nc3c2Cc2c(CO)cnc(C)c2O3)cc1,·,?,3%,-22%,3%,10%
SMILES,IL-1B inflam inh,TDP1 cell CPT,TGFb SMAD3 inh,DT40 TDP1 no CPT,TDP1 block,HepG2 tox
Cc1cc(C)cc(-n2c(C)nc3cc(C(=O)NCc4ccccc4Cl)ccc32)c1,·,2%,?,?,3%,-32%
CCOCCc1nnc(NC(=O)C(=O)c2cc(C)n(-c3cccc(Cl)c3)c2C)s1,·,-20%,-5%,?,6%,-21%
C#CCOc1ccc(/C=C2/C(=O)ON=C2C)cc1Cl,-14,?,8%,18µM*,·,5%
COc1cc2c(cc1OC)/C(=C/c1ccc(Cl)cc1)C(=O)OC2,-81*,?,14%,?,9%,6%
Cc1ccc(-c2nc(SCC(=O)N3CCc4ccccc43)c3c(=O)n(C)c(=O)n(C)c3n2)cc1,·,-3%,1%,-8%,3%,15%
Cc1ccc(CSc2nnc([C@@H](N)C(C)C)o2)cc1,·,·,9%,·,7%,-11%
CC1CCc2c(sc3ncnc(NCCN4CCOCC4)c23)C1 (stereo not drawn),-25,9%,-1%,-5%,·,-31%
N#C/C(=N/Nc1ccc(OC(F)(F)F)cc1)C(N)=S,-64*,2.3µM*,?,1.6µM*,8%,-162%
Cc1ccc(OCc2nc(-c3ccc(C(=O)NCCc4ccc(Cl)cc4)cc3)oc2C)cc1,·,?,6%,-4%,8%,-4%
Cc1ccc(/C=N\Nc2nc3ccc(Cl)cc3[nH]2)o1,?,?,-11%,21µM*,6%,-12%
Cc1ccc(C)c(CN2C(=O)c3ccccc3S(=O)(=O)c3ccc(C(=O)N(C)C4CCCCC4)cc32)c1,·,?,·,21µM*,8%,2%
O=C(NCc1cccs1)c1nn(-c2ccccc2Cl)nc1CO,·,-20%,0%,?,-2%,6%
Cc1cc(C)cc(NS(=O)(=O)c2ccc(N3CCCCS3(=O)=O)cc2)c1,·,12µM*,-19%,15µM*,1%,-11%
O=[N+]([O-])c1cc(S(=O)(=O)N2CCOCC2)ccc1N1CCCC1,-7,2%,17%,-1%,-4%,-4%
CCOC(=O)C(=O)c1c(-c2ccc(C)cc2)nc2ccccn12,-16,23µM*,-20%,?,3%,-28%
COc1ccc(C=NN=C2c3ccccc3-c3ccccc32)cc1OC,-22,?,0%,23µM*,·,-33%
Cn1cncc1C#Cc1ccc2c(=O)c3ccccc3oc2c1,?,?,-14%,?,·,-15%

# From PubChem BioAssay
